Measurements: PubChem BioAssay (EPA / NIEHS)
Records with an inconclusive call do not appear. Active and inactive are the calls of the source. The calls were made as follows, unless noted: active = hit-call score of the fitted dose curve at least 0.9, where 1 is the maximum; inactive = score below 0.9.

What was measured:
TTR (gene 7276) = assay: CCTE_GLTED_hTTR_0.125uM: CCTE's human Transthyretin (hTTR) Inhibition Assay, with 0.125uM TTR, Great Lakes Toxicology and Ecology Division (GLTED) Lab (AID 2284431);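 also: hits lower the fluorescence signal relative to DMSO baseline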
In short: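 Probe-displacement format: chemicals competing for the T4 site release ANSA from 0.125uM TTR during a 2 h incubation, measured by fluorescence at 380 excitation and 475 emission.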

[1] = system: SRY-box transcription factor 2 (SOX2) Protein Expression, Deisenroth Lab, SOX2 (gene 6657); assay: CCTE_Deisenroth_DEVTOX-GLR_Endo_SOX2: CCTE's DevTox GLR-Endo Assay Evaluation of SRY-box transcription factor 2 (SOX2) Protein Expression, Deisenroth Lab (AID 2284412; active = hit-call score of the fitted dose curve at least 0.9, where 1 is the maximum)
In short: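 Endpoint is percent SOX2-positive cells (SOX2+ count/total cells) minus 0.2% DMSO control, from high-content imaging of fixed, nuclear-stained RUES2-GLR cells. Dosing twice at 24 h intervals over 48 h differentiation, 1 nM–200 uM in 10 points.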

[2] = system: SRY-box transcription factor 17 (SOX17) Protein Expression, Deisenroth Lab, SOX17 (gene 64321); assay: CCTE_Deisenroth_DEVTOX-GLR_Endo_SOX17: CCTE's DevTox GLR-Endo Assay Evaluation of SRY-box transcription factor 17 (SOX17) Protein Expression, Deisenroth Lab (AID 2284413)
In short: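 Human RUES2-GLR cells carrying an inducible fluorescent reporter are differentiated in defined media for 48 h and dosed twice, 24 h apart. After fixation and nuclear staining, imaging yields SOX17+ cell percentage relative to 0.2% DMSO-treated differentiated cells.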

[3] = system: Brachyury (BRA) Protein Expression, TBXT (gene 6862); assay: CCTE_Deisenroth_DEVTOX-GLR_Endo_BRA: CCTE's DevTox GLR-Endo Assay Evaluation of Brachyury (BRA) Protein Expression, Deisenroth Lab (AID 2284417)
In short: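 RUES2-GLR human pluripotent cells, seeded 24 h, then differentiated 48 h in defined media with two chemical exposures 24 h apart (10-point series, 1 nM - 200 uM). Fixed, nuclear-stained, imaged; endpoint is percent BRA+ cells minus 0.2% DMSO control.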

[4] = CCTE_Deisenroth_DEVTOX-GLR_Endo_CellCount: Viability Assessment in CCTE's DevTox GLR-Endo Assay, Deisenroth Lab (AID 2284420)
In short: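 Viability in differentiating RUES2-GLR cultures is scored by fluorescent nuclear counts after 48 h and two 24-hourly chemical treatments, as percent change from the 0.2% DMSO control.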

[5] = system: SRY-box transcription factor 17 (SOX17) Protein Expression, Deisenroth Lab, SOX17 (gene 64321); assay: CCTE_Deisenroth_DEVTOX-GLR_Pluri_SOX17: CCTE's DevTox GLR-Pluri Assay Evaluation of SRY-box transcription factor 17 (SOX17) Protein Expression, Deisenroth Lab (AID 2284427; active = hit-call score of the fitted dose curve at least 0.9, where 1 is the maximum)
In short: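 Seed cells 24 h; differentiate 48 h, dosing at 0 and 24 h (1 nM - 200 uM); fix, stain nuclei, image 5 fields per well; count SOX17+ cells over total cells and subtract 0.2% DMSO control.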

[6] = system: SRY-box transcription factor 2 (SOX2) Protein Expression, Deisenroth Lab, SOX2 (gene 6657); assay: CCTE_Deisenroth_DEVTOX-GLR_Pluri_SOX2: CCTE's DevTox GLR-Pluri Assay Evaluation of SRY-box transcription factor 2 (SOX2) Protein Expression, Deisenroth Lab (AID 2284428)
In short: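 SOX2 expression frequency is scored in a human pluripotent reporter line, RUES2-GLR, exposed to chemicals twice over 48 h. Imaging-based SOX2+ cell percentage is normalized as change versus 0.2% DMSO.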

[7] = system: Brachyury (BRA) Protein Expression, Deisenroth Lab, TBXT (gene 6862); assay: CCTE_Deisenroth_DEVTOX-GLR_Pluri_BRA: CCTE's DevTox GLR-Pluri Assay Evaluation of Brachyury (BRA) Protein Expression, Deisenroth Lab (AID 2284429; active = hit-call score of the fitted dose curve at least 0.9, where 1 is the maximum)
In short: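 RUES2-GLR reporter line; 48 h mesoderm differentiation; two exposures, 24 h apart; 1 nM - 200 uM, 10 points; nuclear stain, high-content imaging, 5 fields/well; endpoint = %BRA+ cells of total count minus 0.2% DMSO; n=4.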

[8] = CCTE_Deisenroth_DEVTOX-GLR_Pluri_CellCount: Viability Assessment in CCTE's DevTox GLR-Pluri Assay Evaluation of Total Cell Counts, Deisenroth Lab (AID 2284430)
Procedure: CCTE_Deisenroth_DEVTOX-GLR_Pluri assay is a cell-based, multiplex-readout assay that uses RUES2-GLR, a human pluripotent cell line, with measurements taken at 48 hours after chemical dosing in a 384-well microplateCCTE_Deisenroth_DEVTOX-GLR_Pluri_CellCount is 1 of 4 assay components calculated from the CCTE_Deisenroth_DEVTOX-GLR_Pluri assay and it measures cell count. Using fluorescent nuclei staining, gain-of-signal activity can be used to understand changes in cell viability with fluorescent microscopy. It is designed to make measurements of nuclei counts as a surrogate for cell number, as detected with optical fluorescence microscopy by Perkin Elmer Harmony nuclei detection algorithm. To generalize the intended target to other relatable targets, this assay component is annotated to the cell cycle intended target family, where the subfamily is cytotoxicity.Data from the assay component CCTE_Deisenroth_DEVTOX-GLR_Pluri_CellCount was analyzed as 1 assay endpoint. The endpoint the percent change in the cell count relative to the 0.2% DMSO control in the CCTE_Deisenroth_DEVTOX-GLR_Pluri assay. Furthermore, this assay endpoint can be referred to as a primary readout, because this assay has produced multiple assay endpoints where this one serves as a measure of cytotoxicity.
All assay protocols are aligned to the DevTox GLR-Endo assay workflow. Cells are seeded into 384-well microplates for 24 hours prior to initiating differentiation in defined media for a total duration of 48 hours. A total of two chemical exposures are administered in 24-hour intervals during the 48-hour differentiation period. At the assay termination point, cells are fixed and stained with a fluorescent dye demarcating the nucleus. High-content imaging is used to acquire brightfield and fluorescent channel images across 5 fields per well. Cell identification and mean biomarker fluorescence intensities are calculated with image analysis software to determine the total cell counts for viability assessment and the biomarker expression frequency for each lineage-dependent assay. […]

CCCN(CCC)c1c([N+](=O)[O-])cc(C(F)(F)F)c(N)c1[N+](=O)[O-]
AC50 (TTR (gene 7276)): 0.348 µM (active)

O=C(O)C1(C(=O)Nc2ccc(Cl)cc2Cl)CC1
AC50 (TTR (gene 7276)): 8.06 µM (active)

N#CSCSc1nc2ccccc2s1
AC50 (TTR (gene 7276)): 10.1 µM (active)

CC(C)(c1ccc(O)cc1)c1ccc(O)cc1
AC50 [1]: 64.4 µM (active)
AC50 [2]: 50.8 µM (active)
AC50 [3]: 83.8 µM (active)
AC50 [4]: 35.5 µM (active)
AC50 [5]: 29.3 µM (active)
AC50 [6]: 38.9 µM (active)
AC50 [7]: 38.4 µM (active)
AC50 [8]: 19.7 µM (active)
AC50 (TTR (gene 7276)): 7.82 µM (active)

O=C(Nc1ccc([N+](=O)[O-])cc1Cl)c1cc(Cl)ccc1O
AC50 (TTR (gene 7276)): 0.633 µM (active)

OB(O)O
outcome [2]: inactive
AC50 [3]: 30.5 µM (active)
outcome [4]: inactive
outcome [5]: inactive
outcome [6]: inactive
outcome [7]: inactive
outcome [8]: inactive

COC(=O)c1ccc(I)cc1S(=O)(=O)NC(=O)Nc1nc(C)nc(OC)n1
AC50 (TTR (gene 7276)): 1.8 µM (active)

CC(C)CCCCCCc1ccc(O)cc1
AC50 (TTR (gene 7276)): 1.87 µM (active)

CCCCC(CC)COC(=O)c1ccccc1C(=O)O (stereo not given)
AC50 [2]: 100 µM (active)
AC50 [3]: 160 µM (active)
AC50 [4]: 109 µM (active)
AC50 [5]: 100 µM (active)
AC50 [6]: 100 µM (active)
AC50 [7]: 70.4 µM (active)
outcome [8]: inactive
AC50 (TTR (gene 7276)): 1.44 µM (active)
